Reference: PMC5540273 (PLoS ONE, 2017)

Key:
Conditions in all cases: concentration: 1 μM,replicates: in singlicate; n = 1
FGFR1 = test system: FGFR1
FGFR2 = test system: FGFR2
FGFR3 = test system: FGFR3
FGFR4 = test system: FGFR4
FGR = test system: FGR
FLT1 = test system: FLT1
FLT3-autoinhibited = test system: FLT3-autoinhibited
FLT3 = test system: FLT3
FLT4 = test system: FLT4
FRK = test system: FRK
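Also: KINOMEscan kinase panel screen.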

Row | Structure (SMILES) | %Inh (FGFR1) [%] | %Inh (FGFR2) [%] | %Inh (FGFR3) [%] | %Inh (FGFR4) [%] | %Inh (FGR) [%] | %Inh (FLT1) [%] | %Inh (FLT3-autoinhibited) [%] | %Inh (FLT3) [%] | %Inh (FLT4) [%] | %Inh (FRK) [%]
1 | C[C@@H]1CCN(C(=O)N2CCCC2)C[C@@H]1N(C)c1ncnc2[nH]ccc12 | 13 | 9 | 20 | 3 | 29 | 21 | 18 | 38 | 6 | 0
2 | COC(=O)Nc1nc2cc(Oc3ccc(NC(=O)Nc4cc(C(F)(F)F)ccc4Cl)cc3)ccc2[nH]1.Cl [GW697465] | 4 | 34 | 95.8 | 1 | 13 | 98.8 | 0 | 99.1 | 99.4 | 91.8
3 | O=C(Nc1n[nH]c2cc(-c3ccco3)ccc12)C1CC1 [SB-737447] | 14 | 0 | 6 | 0 | 0 | 0 | 4 | 59 | 0 | 0
4 | O=C(Nc1ccc(Oc2ccc3nc(NC(=O)C4CC4)cn3n2)c(F)c1)c1cccn(-c2ccccc2)c1=O | 0 | 9 | 11 | 6 | 73 | 98.3 | 43 | 98.2 | 99.4 | 45
5 | COc1cc2nccc(Nc3ccc(Oc4ccccc4)cc3)c2cc1OC.Cl [GI261656] | 0 | 0 | 1 | 0 | 95.5 | 20 | 0 | 69 | 50 | 66
6 | Cl.c1ccc(Oc2ccc(Nc3ccnc4cc(-c5ccc(CN6CCNCC6)o5)ccc34)cc2)nc1 [GW567142] | 0 | 0 | 0 | 0 | 74 | 8 | 41 | 90.4 | 6 | 7
7 | COc1cccc(C2=C(Nc3cccc(Cl)c3)C(=O)NC2=O)c1 [SB-341556] | 21 | 23 | 29 | 15 | 5 | 13 | 4 | 0 | 15 | 16
8 | CSc1nccc(-c2c(-c3ccc(F)cc3)ncn2CCCN2CCOCC2)n1.Cl [SB-217146] | 0 | 0 | 0 | 0 | 0 | 0 | 0 | 0 | 0 | 0
9 | C[C@@H](Oc1cc(-n2cnc3ccc(-c4ccncc4)cc32)sc1C(N)=O)c1ccccc1Cl [GSK483724] | 11 | 6 | 29 | 15 | 27 | 35 | 6 | 53 | 37 | 14
10 | c1ccc(Oc2ccc(Nc3ccnc4ccc(-c5ccccn5)cc34)cc2)cc1 [GW407034] | 0 | 34 | 25 | 4 | 69 | 14 | 0 | 0 | 3 | 38
11 | CCn1c(-c2nonc2N)nc2cncc(CNC3CCNCC3)c21.Cl [SB-747651] | 0 | 0 | 5 | 6 | 1 | 8 | 3 | 0 | 10 | 0
12 | Cc1n[nH]c2cc(Nc3ccnc(Nc4cccc(CN5CCOCC5)c4)n3)ccc12 [GW682569] | 15 | 0 | 32 | 0 | 49 | 70 | 18 | 68 | 65 | 0
13 | Cl.Nc1n[nH]c2cc(-c3ccccn3)ccc12 [GSK2189892] | 0 | 15 | 0 | 0 | 10 | 19 | 0 | 0 | 0 | 1
14 | O=C(Nc1cccc(Oc2ccc3nccn3n2)c1)Nc1cccc(C(F)(F)F)c1 | 29 | 4 | 0 | 0 | 18 | 93.2 | 0 | 59 | 99 | 77
15 | CCCC(=O)Nc1n[nH]c2ncccc12 [SB-601436] | 0 | 0 | 0 | 0 | 30 | 0 | 0 | 13 | 0 | 0
16 | CNC(=O)c1ccccc1Nc1nc(Nc2cccc(CS(C)(=O)=O)c2)ncc1C.O=CO [GSK1520489] | 99.9 | 99.3 | 99.8 | 94.6 | 99.2 | 98.2 | 89 | 99.1 | 100 | 98.2
17 | NC(=O)Nc1sc(-c2ccc(F)cc2)cc1C(N)=O [GW789449] | 36 | 7 | 10 | 0 | 45 | 28 | 5 | 50 | 31 | 0
